Laboratory results from PubChem BioAssay (EPA / NIEHS).
Where “and” joins values, the source holds several entries; their conditions need not be identical. Equal values may be shown once. Where a structure was tested more than once in an assay, its records may differ in their call. Calls of active or inactive are those of the source. The calls were made as follows: active = hit-call score of the fitted dose curve at least 0.9, where 1 is the maximum; inactive = score below 0.9.

Experiments:
[1] = BSK_CASM3C_SRB: Viability Assessment in the BioMAP Diversity Plus: CASM3C Assay (AID 2283050); conditions: primary human coronary artery smooth muscle cells;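 also: cells exposed to compound for 24 h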
[2] = read-out: Thrombomodulin, THBD (gene 7056); assay: BSK_CASM3C_Thrombomodulin: BioMAP Diversity Plus: CASM3C Assay for Thrombomodulin Biomarker Activity (AID 2283051); conditions: primary human coronary artery smooth muscle cells; actives raise or lower the signal;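 also: thrombomodulin protein level measured by ELISA 24 h after dosing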
[3] = read-out: Tissue Factor, F3 (gene 2152); assay: BSK_CASM3C_TissueFactor: BioMAP Diversity Plus: CASM3C Assay for Tissue Factor Biomarker Activity (AID 2283052); conditions: primary human coronary artery smooth muscle cells; actives raise or lower the signal;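 also: cell surface tissue factor protein level read by ELISA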
[4] = read-out: Interferon-gamma inducible Protein 10 (IP10), CXCL10 (gene 3627); assay: BSK_hDFCGF_IP10: BioMAP Diversity Plus: hDFCGF Assay for Interferon-gamma inducible Protein 10 (IP10) Biomarker Activity (AID 2283053); conditions: primary human foreskin fibroblasts; actives raise or lower the signal
Procedure, shortened: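 Primary human foreskin fibroblasts exposed to chemicals for 24 h. IP-10 measured by ELISA; changes fitted bidirectionally against DMSO baseline.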

[5] = read-out: Urokinase-type plasminogen activator receptor (uPAR), PLAUR (gene 5329); assay: BSK_CASM3C_uPAR: BioMAP Diversity Plus: CASM3C Assay for Urokinase-type plasminogen activator receptor (uPAR) Biomarker Activity (AID 2283054); conditions: primary human coronary artery smooth muscle cells; actives raise or lower the signal;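 also: cell-surface uPAR protein level quantified by ELISA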
[6] = read-out: Vascular cell adhesion molecule 1 (VCAM1), VCAM1 (gene 7412); assay: BSK_CASM3C_VCAM1: BioMAP Diversity Plus: CASM3C Assay for Vascular cell adhesion molecule 1 (VCAM1) Biomarker Activity (AID 2283055); conditions: primary human coronary artery smooth muscle cells; actives raise or lower the signal;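 also: VCAM-1 protein level quantified by ELISA on the cells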
[7] = read-out: Collagen III, COL3A1 (gene 1281); assay: BSK_hDFCGF_CollagenIII: BioMAP Diversity Plus: hDFCGF Assay for Collagen III Biomarker Activity (AID 2283056); conditions: primary human foreskin fibroblasts; actives raise or lower the signal
Procedure, shortened: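 Cells: human foreskin fibroblasts, primary. Dosing followed by 24 h incubation, then ELISA for collagen III. Both increases and decreases scored relative to DMSO.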

[8] = read-out: Epidermal growth factor receptor (EGFR), EGFR (gene 1956); assay: BSK_hDFCGF_EGFR: BioMAP Diversity Plus: hDFCGF Assay for Epidermal growth factor receptor (EGFR) Biomarker Activity (AID 2283057); conditions: primary human foreskin fibroblasts; actives raise or lower the signal
Procedure, shortened: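 Primary human foreskin fibroblasts (hDFCGF system), sampled 24 h after dosing; EGFR quantified by ELISA. Bidirectional fit relative to DMSO baseline; SRB total-protein staining in parallel cultures for cytotoxicity.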

[9] = BSK_hDFCGF_Proliferation: Cell Proliferation Assessment in the BioMAP Diversity Plus: hDFCGF Assay (AID 2283059); conditions: primary human foreskin fibroblasts;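 also: curves fitted for both rise and fall of signal versus DMSO baseline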
Procedure, shortened: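 Sub-confluent human foreskin fibroblast cultures receive test chemical […]. Relative cell number is quantified by sulforhodamine B staining (0.1%, after 10% TCA fixation) at 560 nm, with bidirectional fitting referenced to DMSO.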

[10] = read-out: Macrophage colony-stimulating factor (MCSF), CSF1 (gene 1435); assay: BSK_hDFCGF_MCSF: BioMAP Diversity Plus: hDFCGF Assay for Macrophage colony-stimulating factor (MCSF) Biomarker Activity (AID 2283060); conditions: primary human foreskin fibroblasts; actives raise or lower the signal
Procedure, shortened: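 M-CSF levels, determined by ELISA, are taken at 24 h after dosing human skin fibroblasts. Responses in either direction are fitted with DMSO serving as the baseline.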

[11] = BSK_hDFCGF_SRB: Viability Assessment in the BioMAP Diversity Plus: hDFCGF Assay (AID 2283061); conditions: primary human foreskin fibroblasts;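 also: cells exposed to compound for 24 h before the read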
Procedure, shortened: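 Cells were dosed with test chemical, cultured 24 h, fixed with 10% TCA, then stained with 0.1% SRB and read at 560 nm. The fibroblasts were human foreskin primary cells, and DMSO served as baseline.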

[12] = read-out: Monokine induced gamma interferon (MIG), CXCL9 (gene 4283); assay: BSK_hDFCGF_MIG: BioMAP Diversity Plus: hDFCGF Assay for Monokine induced gamma interferon (MIG) Biomarker Activity (AID 2283063); conditions: primary human foreskin fibroblasts; actives raise or lower the signal
Procedure, shortened: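 MIG signal, determined by ELISA, reflects 24 h chemical exposure of human skin primary fibroblasts. DMSO serves as negative control and baseline.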

[13] = read-out: Matrix Metallopeptidase 1 (MMP1), MMP1 (gene 4312); assay: BSK_hDFCGF_MMP1: BioMAP Diversity Plus: hDFCGF Assay for Matrix Metallopeptidase 1 (MMP1) Biomarker Activity (AID 2283064); conditions: primary human foreskin fibroblasts; actives raise or lower the signal
Procedure, shortened: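 Primary human foreskin fibroblasts in the hDFCGF system were dosed with test chemical, and MMP1 was measured by ELISA 24 h later. Values come from bidirectional curve fitting against the DMSO baseline.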

[14] = read-out: Vascular cell adhesion molecule 1 (VCAM1), VCAM1 (gene 7412); assay: BSK_hDFCGF_VCAM1: BioMAP Diversity Plus: hDFCGF Assay for Vascular cell adhesion molecule 1 (VCAM1) Biomarker Activity (AID 2283065); conditions: primary human foreskin fibroblasts; actives raise or lower the signal;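 as to AC50: VCAM-1 protein level quantified by ELISA after 24 h chemical exposure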
Procedure, shortened: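 Cells are dosed, cultured for 24 h, then VCAM-1 is quantified by ELISA; signal increases and decreases are both fitted relative to DMSO.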

[15] = read-out: Plasminogen activator inhibitor-1 (PAI1), SERPINE1 (gene 5054); assay: BSK_hDFCGF_PAI1: BioMAP Diversity Plus: hDFCGF Assay for Plasminogen activator inhibitor-1 (PAI1) Biomarker Activity (AID 2283066); conditions: primary human foreskin fibroblasts; actives raise or lower the signal
Procedure, shortened: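 Human foreskin fibroblast primary cells, 24 h chemical exposure; PAI-1 measured by ELISA. Bidirectional fitting relative to DMSO; parallel cultures stained with SRB for total protein to flag overt cytotoxicity.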

[16] = read-out: Intercellular Adhesion Molecule 1 (ICAM1), ICAM1 (gene 3383); assay: BSK_KF3CT_ICAM1: BioMAP Diversity Plus: KF3CT Assay for Intercellular Adhesion Molecule 1 (ICAM1) Biomarker Activity (AID 2283067); conditions: primary human keratinocytes with fibroblasts; actives raise or lower the signal
Procedure, shortened: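 Dose the keratinocyte/fibroblast co-culture, wait 24 h, measure ICAM-1 by ELISA, then fit increases or decreases against DMSO. Cytotoxicity is checked in parallel cultures by SRB total-protein staining.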

[17] = read-out: Interferon-gamma inducible Protein 10 (IP10), CXCL10 (gene 3627); assay: BSK_KF3CT_IP10: BioMAP Diversity Plus: KF3CT Assay for Interferon-gamma inducible Protein 10 (IP10) Biomarker Activity (AID 2283068); conditions: primary human keratinocytes with fibroblasts; actives raise or lower the signal
Procedure, shortened: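 ELISA read-out of IP-10 after 24 h chemical dosing of human skin primary co-culture (keratinocytes, foreskin fibroblasts). Gain or loss of signal relative to DMSO, bidirectional curve fit.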

[18] = BSK_KF3CT_SRB: Viability Assessment in the BioMAP Diversity Plus: KF3CT Assay (AID 2283069); conditions: primary human keratinocytes with fibroblasts;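 also: total protein by sulforhodamine B staining as a cytotoxicity measure; fitted for both signal gain and loss against DMSO baseline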
Procedure, shortened: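 Human primary keratinocyte plus foreskin fibroblast co-culture exposed to chemicals for 24 h. Total protein measured by 0.1% sulforhodamine B staining after 10% TCA fixation, read at 560 nm; bidirectional fitting versus DMSO baseline.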

[19] = read-out: Interleukin-8 (IL8), CXCL8 (gene 3576); assay: BSK_hDFCGF_IL8: BioMAP Diversity Plus: hDFCGF Assay for Interleukin-8 (IL8) Biomarker Activity (AID 2283058); conditions: primary human foreskin fibroblasts; actives raise or lower the signal
Procedure, shortened: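 IL-8 levels from compound-treated primary human fibroblasts were read by ELISA at 24 h, with DMSO serving as baseline for bidirectional fitting.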

[20] = read-out: TIMP metallopeptidase inhibitor 1 (TIMP1), TIMP1 (gene 7076); assay: BSK_hDFCGF_TIMP1: BioMAP Diversity Plus: hDFCGF Assay for TIMP metallopeptidase inhibitor 1 (TIMP1) Biomarker Activity (AID 2283062); conditions: primary human foreskin fibroblasts; actives raise or lower the signal
Procedure, shortened: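 Fibroblasts from human foreskin are treated with test chemical and harvested at 24 h. TIMP-1 is quantified by ELISA, and gain or loss of signal is scored against DMSO.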

Measured: AC50

Oc1ccc(/C=C/c2cc(O)cc(O)c2)cc1
active: [3] 7.96 µM | [9] 17.5 µM | [15] 474 nM
not listed: [19] | [20]
inactive: all other assays above

C[N+](C)(C)CCCNS(=O)(=O)C(F)(F)C(F)(F)C(F)(F)C(F)(F)C(F)(F)C(F)(F)C(F)(F)C(F)(F)F
inactive: [1] | [2] | [3] | [5] | [6] | [8] | [12] | [13] | [16]
active: [2] 30 µM | [4] 48.5 µM and 48.9 µM | [7] 11.4 µM and 5.3 µM | [19] 49.3 µM and 45.2 µM | [9] 1.44 µM and 220 nM | [10] 46.1 µM and 48.7 µM | [11] 55.3 µM and 47.5 µM | [14] 38.9 µM and 50.2 µM | [15] 47.8 µM and 53.5 µM | [16] 47.6 µM | [17] 42.7 µM and 46.7 µM | [18] 49.8 µM and 51.4 µM

Nc1nc(N)nc(-c2ccccc2)n1
inactive: [1] | [2] | [3] | [4] | [5] | [6] | [7] | [8] | [9] | [10] | [11] | [20] | [12] | [13] | [14] | [15] | [16] | [17] | [18]
active: [3] 0.0609 µM | [6] 268 nM

C=C(C)C(=O)OCCCCCCCCCCCC
active: [9] 11.7 µM
not listed: [19] | [20]
inactive: all other assays above

CC1(C)CC(O)CC(C)(C)N1[O]
not listed: [19] | [20]
inactive: all other assays above

CC1=CC=C(C(C)C)CC1
not listed: [19]
inactive: all other assays above
